The record followed here is PubChem BioAssay (NCI).

SMILES strings stand for the structures. About 79,000 compounds went through this panel and 15% of them were active in at least one assay; those are over-represented in the sample as a whole. Values without a mark were called inactive. The source made the active and inactive calls. No stated cut-off is given here; in the data, active means growth inhibition above about 70%; inactive means the rest.

This assay is described as follows: NCI Yeast Anticancer Drug Screen. Data for the mlh1 strain (AID 171).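 Further: 0% = growth of vehicle-treated control cultures of the same strain.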 Conditions: S. cerevisiae mlh1 strain growth inhibition, stronger effect = higher value. As for the experimental part:
Growth inhibition of yeast strains with defined genetic alterations is measured as a screen for potential anti-cancer activity. Selected strains with alterations in DNA damage repair or cell cycle control were exposed to compounds and growth inhibition was measured relative to vehicle treated controls. The strain used in this assay is mlh1

As to `Cn1c(=O)c(-c2ccccc2)c(N=[N+]=[N-])c2ccccc21`, the growth inhibition runs as follows: (at 1.2 µM) 1%; (at 3.7 µM) 3%; (at 11.0 µM) 43%; (at 33.0 µM) 92% (active); (at 100.0 µM) 88% (active).
Consider `NC(=NCc1ccccc1)N/N=C\c1ccnc2ccccc12`, for which the growth inhibition (at 1.2 µM) was -2%; the growth inhibition (at 3.7 µM) is -1%; the growth inhibition (at 11.0 µM) was 2%; the growth inhibition (at 33.0 µM) was 10%; the growth inhibition (at 100.0 µM) was 52%.
As to `CC(=O)[O][Bi]([c]1ccccc1)[c]1ccccc1`, the growth inhibition (at 1.2 µM) was 28%; the growth inhibition (at 3.7 µM) was 30%; the growth inhibition (at 11.0 µM) is 40%; the growth inhibition (at 33.0 µM) was 89% (active); the growth inhibition (at 100.0 µM) is 95% (active).
On to `CCCCCCc1cc(C(=O)OC/C(C)=N/NC(N)=O)c2ccccc2n1`, for which the growth inhibition runs as follows: (at 1.2 µM) -3%; (at 3.7 µM) -4%; (at 11.0 µM) -4%; (at 33.0 µM) -5%; (at 100.0 µM) -5%.
With `COC1=CC(=O)C2C(C1=O)C(c1ccc(Cl)cc1)[C@@H]2C` (stereo not given in full), the growth inhibition is 20% (at 1.2 µM); 39% (at 3.7 µM); 98% (active) (at 11.0 µM); 99% (active) (at 33.0 µM); 99% (active) (at 100.0 µM).
As for `N#Cc1ccc(C2NN=CC23C(=O)c2ccccc2OC3c2ccccc2)cc1` (stereo not given), the growth inhibition by setting is: (at 1.2 µM) 0%; (at 3.7 µM) -5%; (at 11.0 µM) 0%; (at 33.0 µM) -2%; (at 100.0 µM) 4%.
For `CC(=O)Nc1ccc(/C=C(\C#N)c2ccc(C)cc2)cc1`, the growth inhibition (at 1.2 µM) is -20%; the growth inhibition (at 3.7 µM) was -21%; the growth inhibition (at 11.0 µM) was -18%; the growth inhibition (at 33.0 µM) was -6%; the growth inhibition (at 100.0 µM) is -10%.
Turning to `CC[C@@]1(O)C(=O)OCc2c1cc1n(c2=O)Cc2cc3c(N)cccc3nc2-1`, the growth inhibition was 1% (at 1.2 µM); 6% (at 3.7 µM); 11% (at 11.0 µM); 16% (at 33.0 µM); 2% (at 100.0 µM).
